Shown are actives, neighbours in structure and some others; about 1.5% of the full set was active somewhere.
GALR2 antag – GALR2 antagonists in receptor-expressing cells, primary screen; 0.39% of 140,000 active; inhibition, % at 4 µM; antagonist mode; in the data active means inhibition above about 27%;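 further: cells stimulated with galanin 1-16 at roughly its EC80; 0% = agonist challenge control and 100% = basal control without agonist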
GALR2 ag – GALR2 receptor agonists, primary screen, cell-based; Galanin receptor type 2 (Homo sapiens), O43603; GALR2-expressing cells, agonist activation read-out; activation, % (concentration not given with the values); 0.48% of 140,000 active; in the data active means activation above about 5%, passing the limit was not always enough;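 further: 0% = vehicle buffer wells and 100% = reference agonist at full effect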
CD11b adhes enh – enhancers of CD11b/CD18 adhesion to fibrinogen, primary screen, K562 cells, luminescence; activation, % at 10 µM; ATPlite luminescence; 0.07% of 93,000 active;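 active means 10 µM primary screen giving 50% or more activity, confirmed by 40% or more on retest at that dose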
S1P2 ag – S1P2 receptor agonists, primary screen, cell-based; S1P2-expressing cell line, agonist reporter read-out; activation, % at 4.5 µM; 0.46% of 97,000 active; AID 729, 2007; in the data active means activation above about 16%;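 further: 0% = vehicle low control and 100% = maximal reference agonist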
Target sequence (O95136 whole entry, looked up): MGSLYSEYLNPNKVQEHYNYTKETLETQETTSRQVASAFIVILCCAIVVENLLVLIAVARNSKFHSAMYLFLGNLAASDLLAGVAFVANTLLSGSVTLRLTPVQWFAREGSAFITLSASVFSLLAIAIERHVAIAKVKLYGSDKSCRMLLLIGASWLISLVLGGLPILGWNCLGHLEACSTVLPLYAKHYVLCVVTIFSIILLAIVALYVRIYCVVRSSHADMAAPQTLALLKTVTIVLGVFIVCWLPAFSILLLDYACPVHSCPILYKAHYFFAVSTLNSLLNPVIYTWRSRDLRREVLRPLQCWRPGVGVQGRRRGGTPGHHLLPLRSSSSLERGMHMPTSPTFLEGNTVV
S1P2 antag – human S1P2 receptor antagonists, primary screen, cell-based; cell-based S1P2 antagonist assay, inhibition at 5 uM; Sphingosine 1-phosphate receptor 2 (Homo sapiens), O95136; inhibition, % at 5 µM; 0.21% of 97,000 active; AID 736, 2007; in the data active means inhibition above about 45%;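 further: CRE beta-lactamase reporter cells expressing human S1P2 stimulated with S1P; 0% = agonist at EC80 alone and 100% = agonist plus reference antagonist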
CD11b adhes inh – inhibitors of CD11b/CD18 adhesion to fibrinogen, primary screen, K562 cells, luminescence | 0.54% of 93,000 active | inhibition, % at 10 µM | ATPlite luminescence; Mn2+ added to activate the integrin | Integrin beta-2 (Homo sapiens) + Integrin alpha-M (Homo sapiens), P05107+P11215;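 active means primary inhibition of 50% or more at 10 µM, then 40% or more on retest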
* marks the source's active call; other numbers are inactive results; · = no result given.

SMILES	GALR2 antag	GALR2 ag	CD11b adhes enh	S1P2 ag	S1P2 antag	CD11b adhes inh
COc1ccc(/C=c2/sc3n(c2=O)C(c2ccccc2OC)C2=C(N=3)c3ccccc3CC2)cc1O (stereo unspecified)	22.4	-2.9	169.1*	-14.3	21.7	-13.7
CCN1C=C(C(=O)OC)C(c2cccc(C)c2)C(C(=O)OC)=C1	6.0	14.0*	2.0	12.7	-8.9	5.4
N/C(=N\OC(=O)Oc1ccccc1)c1cccc([N+](=O)[O-])c1	5.3	-1.4	·	·	·	·
C=CCN(CC=C)c1cnn(-c2nc3ccccc3[nH]2)c(=O)c1Cl	10.9	-3.3	1.2	-1.2	-11.3	3.0
Cc1ccc(S(=O)(=O)Oc2ccc(C3C4=C(CCCC4=O)N(CCC(=O)O)C4=C3C(=O)CCC4)cc2Cl)cc1	8.8	6.6*	·	·	·	·
N=c1cc(C2(O)CCCCC2)n2c(nc3ccccc32)s1	6.3	-0.9	-3.7	-3.4	-36.2	58.7*
c1ccc2c(c1)CCN(c1ncnc3c1[nH]c1ccccc13)C2	·	·	-13.5	·	·	102.3
O=C(N/N=C/C=C/c1ccccc1)C(O)c1ccccc1 (stereo unspecified)	30.1*	-5.1	·	-4.5	9.0	·
CCOC(=O)C(=CNc1cccc(N)n1)C(=O)OCC	-21.6	0.4	-2.8	-4.0	-10.2	4.8
COc1ccc(OC)c(C2=Nn3c(nnc3C3CCCCC3)SC2)c1	-10.7	-1.1	2.1	1.5	-34.6	-15.0
COC(=O)C1=CN(C)C=C(C(=O)OC)C1c1ccccc1Cl	-9.8	16.0*	·	22.9*	-24.4	·
Cc1ccc(S(=O)(=O)c2ccc(Oc3cccc(C)c3)cc2)cc1	-16.5	0.0	·	-2.7	10.8	·
Cc1ccnc(NC(=O)c2sc3ccccc3c2Cl)c1	3.9	-1.5	·	·	·	·
COc1ccc(OC)c(CCNC(=O)Cn2sc3nc(C)cc(C)c3c2=O)c1	10.9	-4.3	-7.4	-7.1	-18.1	51.7*
CCCCCCNc1cc2n(c(=O)n1)CCc1cc(OC)c(OC)cc1-2	-9.5	-0.8	0.1	30.3*	-47.7	5.2
O=C1CC(c2ccccc2)Cc2nc(N3CCc4ccccc4C3)ncc21 (stereo unspecified)	-5.0	-1.1	·	-5.3	1.3	·
COc1cc2c(cc1OC)-c1cc(NC3CCCCCCC3)nc(=O)n1CC2	-15.4	1.1	-3.6	50.0*	-5.9	-0.4
CC(=O)Nc1ccccc1O	-8.8	-1.1	·	·	·	·
CN(CC(=O)O/N=C(\N)c1ccc([N+](=O)[O-])cc1)S(=O)(=O)c1ccc2ccccc2c1	-5.9	-2.1	-4.9	-3.0	3.7	-23.0
COc1cc2c(cc1OC)C1=C(C#N)CCC(=NC(=O)c3ccc(Cl)cc3)N1CC2	-15.4	0.5	·	55.1*	-14.2	·
O=C(NCCc1ccc2c(c1)OCCO2)c1ccc(F)cc1	-4.3	0.9	-1.5	·	·	7.9
Cc1cc(N/N=C/c2cccc(Cl)c2)nc(NCc2ccccc2)n1	-2.8	-0.6	·	·	·	·
O=C(Nc1ccc(Cl)cc1)c1cccs1	13.6	0.3	-3.9	-0.7	10.1	16.1
Cc1cccc(OCCCCc2c(C)n[nH]c2C)c1C	9.9	-1.4	-8.0	-8.7	22.6	89.6*
COc1ccc(C2=Nn3c(nnc3-c3ccccc3)SC2)cc1OC	-7.3	3.8	-3.7	27.2*	-36.7	-28.3
SMILES	GALR2 antag	GALR2 ag	CD11b adhes enh	S1P2 ag	S1P2 antag	CD11b adhes inh
CCSc1ccc(-c2nn(-c3ccccc3)cc2/C=C(/C#N)C(=O)NC)cc1	9.0	26.0*	12.4	·	·	1.0
O=C1N/C(=N\N=C\c2cccnc2)SC1Cc1ccc(SC(F)F)cc1 (stereo unspecified)	11.2	-0.9	-2.8	30.5*	-15.6	28.1
N#Cc1ccc(-c2cccnc2)nc1SCC(=O)Nc1sc2c(c1C#N)CCC2	8.5	6.9*	0.9	·	·	6.6
CCn1c2ccccc2c2nc3cc(S(=O)(=O)N4CCOCC4)ccc3nc21	-19.3	1.6	-3.8	31.4*	-32.2	57.4*
CN(CCCC(=O)Nc1ccncc1)S(=O)(=O)c1ccc(Cl)cc1	19.5	-2.0	-5.9	-4.4	37.2	50.3*
COc1ccc(C2CC(C(F)(F)F)n3nc(C(N)=O)c(Cl)c3N2)cc1OC (stereo unspecified)	8.0	0.6	-6.0	23.6*	16.5	-2.0
C=CCNc1oc(/C=C/c2ccccc2)nc1C#N	1.8	12.2*	-2.9	16.6*	-22.4	-12.9
c1ccc(N2CCN(c3c4c(nc5ncnn35)CCC4)CC2)cc1	-1.1	-0.8	-2.3	-6.4	7.9	-11.8
Cc1[nH]n(-c2cccc3ccccc23)c(=O)c1/C=N/c1sc2c(c1C#N)CCC2	7.2	-1.4	-13.3	-5.8	-13.0	100.3*
CCc1nc(N)c(C#N)c(-c2ccc(OC)c(OC)c2)c1C	4.5	1.0	2.9	-1.1	-20.3	1.1
COc1ccc(Cl)c(Cn2c(NCc3ccco3)nc3c2c(=O)n(C)c(=O)n3C)c1	-1.9	-2.9	-0.6	2.7	23.5	-23.6
Clc1ccc(CCNc2nc3ccccc3s2)cc1	-1.4	-2.7	·	-3.0	-1.3	·
CCN(CC)C(=O)/C(=C\c1cccc([N+](=O)[O-])c1)NC(=O)c1ccco1	-1.1	-0.3	·	·	·	·
Clc1cc(CSc2ccccc2)nc(-c2ccccc2)n1	-6.9	-1.7	-1.5	-3.9	9.1	4.3
O=C1Nc2ccc(Cl)cc2/C1=C/C1CC=CCC1 (stereo unspecified)	1.8	5.0*	·	·	·	·
O=C(NC(=S)N1CCN(c2ccc([N+](=O)[O-])cc2)CC1)c1ccccc1F	-1.7	0.5	·	·	·	·
CCc1nc(C)c(C#N)c2cc(OC)c(OC)cc12	-4.2	-3.6	3.5	25.6*	-50.2	9.7
C[C@@H]1NC(=O)[C@H](CCC(=O)O)NC(=O)c2cc([N+](=O)[O-])cc(F)c2NCCC[C@@H](C(N)=O)NC1=O	-3.5	-1.3	·	·	·	·
CCOC(=O)COc1c(Cl)cc(C2NC(=S)NC(c3ccccc3)=C2C(C)=O)cc1OCC (stereo unspecified)	3.7	1.6	13.1	·	·	2.6
Cc1cc(C)c2c(N)c3cccc(C)c3nc2n1	-10.9	1.8	·	·	·	·
COCCn1c(=NC(=O)/C=C/c2ccccc2Cl)sc2cc(NC(C)=O)ccc21	-6.5	6.0*	·	·	·	·
Cc1cc(O)c(C2=Nc3ccccc3SC(c3ccc(Cl)cc3)C2)c(=O)o1 (stereo unspecified)	-4.5	-0.8	·	·	·	·
COc1cccc(N2CCN(c3ncnc4c3[nH]c3ccccc34)CC2C)c1 (stereo unspecified)	21.1	-0.4	·	·	·	·
O=C1N/C(=N/Nc2ccccc2)S/C1=C\c1ccccc1	-6.2	-2.2	-11.6	-3.6	-21.6	79.2*
Cn1c(SCC(=O)N2CCc3ccccc32)nnc1-c1ccc(S(=O)(=O)N2CCCC2)cc1	17.6	-0.2	·	·	·	·

Bioassay records from PubChem BioAssay.
